From the OligoGym collection

Each sequence was assayed against NDUFAB1 (assay: pooled miR-30 sensor sort-seq; sequence = guide strand). Details: shRNA.
Note: reference of the scale not given here.

Row | Sequence | sensor-assay potency score (higher = more potent)
1 | TGTAATCTACAATTTCTTGTGG | 0.132
2 | TTACTGAAAGCTTCTCTGGGTC | 0.337
3 | TACGTAAAGAACACGGTCCTGG | 0.0334
4 | TTCTTGTGGACACATTAACTTT | -1.46
5 | TACAATTTAAATACAAGTCCAT | 0.341
6 | TACAATTTCTTGTGGACACATT | -0.835
7 | TAATCTACAATTTCTTGTGGAC | -0.35
8 | AAGTCCATCAGAATCACTCTGT | 0.545

These sequences were tested against NDUFC1 in the same assay as above. Details: shRNA.

Row | Sequence | sensor-assay potency score (higher = more potent)
9 | TTTGATCGCACTGAAGGGCCGC | -0.255
10 | TTTGATGAGATAGATCCACAAG | -1.07
11 | TAGATCCACAAGAAGACAGTGG | 0.0941
12 | TTCATTGTGTTGTTTGATGAGA | -0.384
13 | TTGTACTCTAAAATATCTTCAT | -0.343
14 | TATATATTCACATATAACTTTT | -0.874
15 | TTGATCGCACTGAAGGGCCGCT | -0.209
16 | TTTACAACTCAACAGATGGTGA | -0.815
17 | TAGAACTTTGATCGCACTGAAG | -1.43
18 | TTTTGTACTCTAAAATATCTTC | -0.163
19 | TTGTTTGATGAGATAGATCCAC | -0.545
20 | TAAAATATCTTCATTGTGTTGT | 1.09

What follows are sequences tested against NEBL in the same assay as above. Details: shRNA.

Row | Sequence | sensor-assay potency score (higher = more potent)
21 | TTGTCTTAAAAGTATCTTCTAT | -0.254
22 | TTTATGCCAATACTTATCCAGG | -1.28
23 | ATCTCTTTTGTACTTGACCTGA | -0.797
24 | TTCAATAATAGGAACGCGCAGT | -0.234
25 | TTATTTGGTCCTGACATTCTGT | -0.142
26 | TACATGGCTCGGTAGGTCCTTA | -0.857
27 | TAGCTGTGAAGTCAGACCCTAA | -1.2
28 | TTCATGTTGAGTGCCATCTTGC | -0.598
29 | TTGAATCTACATGACATGCAAC | -0.738
30 | TAGATTTGGTGAATGCTGCATT | 0.277
31 | TTTGTACTTGACCTGACTCTGC | -0.0804
32 | TTCAGGTGTATCTGCCACCGTG | -0.9

These sequences were tested against NEFH in the same assay as above. Details: shRNA.

Row | Sequence | sensor-assay potency score (higher = more potent)
33 | TTCGACAGCAGGTTCCTTCTTC | 0.393
34 | TTTGGGTTTAGCGTCTTCCTTC | -0.21
35 | TTGGCTTCTTCCTTCACTGGGG | 0.0706
36 | TATTGCTAACAGAAATTCCTGT | 0.67
37 | TACCTCTGTCTTTTCTTTGGGT | 0.0672
38 | TTTTCTTATCTTCAGCCTCTTC | -0.582
39 | TTGGTGTCTTTTTTCTCCGGTG | -0.602
40 | TCTCTTGCTAACATATTGCTAA | -0.697
